In the OligoGym collection:

target: AGAP3; test: pooled miR-30 sensor sort-seq; sequence = guide strand; settings: shRNA
Note: reference of the scale not given here.

Row | Sequence | sensor-assay potency score (higher = more potent)
1 | TCGCAGTCGATACAAAAGCTGT | -1.8
2 | TTCATCTCGGATCAGCAGCAGG | -1.26
3 | ATACTTCTTCTTCCACTCCTTG | -0.733
4 | ATTGGGTGCATCGCAGTCGATA | -1.38
5 | TACCAGATGAGCAGCTGCGTGA | -0.56
6 | TTAAGCTCCGGTACGGAGCGGC | -0.14
7 | TTGTACACCGTCTGGAAACTGA | -0.718
8 | TACACAAACATAAATATTCCAA | -0.597
9 | TTCCCTGGCACTTTCACCGTTG | -0.316
10 | TACTTCTTCTTCCACTCCTTGT | -0.51
11 | TGGAACTGAGTACCTCAGCTGG | -1.58
12 | TCTGCTGTCGTCGATAACCCGG | -1.3

target: AGBL5; test: as above; settings: shRNA

Row | Sequence | sensor-assay potency score (higher = more potent)
13 | TTCCGTTTCAGCACAGTCTGGT | 0.615
14 | TTGTAGATTGCAACACGGCCGC | -0.607
15 | TTTGGAAGCATGTCCATGCAGG | -0.608
16 | TTGTAGTTGCATTCAAGTGTGT | 0.25
17 | ATCTACACGAAGTCCATCCAGA | -1.07
18 | TTGAAGACAAAGCTAGATGGAG | -0.419
19 | TTCTTCTCTGAGAAATTGCAGC | -0.823
20 | AATAGTTCCACAGTGTATCTGG | 0.759
21 | TAGATTAGTAAGGCTGCTGTGC | -0.537
22 | TTGCATTCAAGTGTGTAGCTGT | 0.765
23 | TTTCAGCACAGTCTGGTCGGGT | -0.447
24 | TTTAGGGACAAAACAAACCTCA | -0.454

target: AGPAT6; test: as above; settings: shRNA

Row | Sequence | sensor-assay potency score (higher = more potent)
25 | TCTCTTTGATCTCTTCTTCTAG | -0.219
26 | TTCATCTGCCTCTCTAGTCATG | -1.09
27 | TTGATCTCTTCTTCTAGTGAAG | -1.1
28 | TTGAACATCATCACCGATGTAT | 0.749
29 | AAGATGATCACATCGATCGGTG | -0.372
30 | ATACTTGATAGCAACAGGGTAA | -0.725
31 | TACTACTACCACTTCGACGAAT | -0.506
32 | TTCTAGTGAAGTGGGATCCTTT | -0.0261
33 | TAAGTGAACATGTTTACTCATG | -1.14
34 | TATTGATGCAGGTTCCTTCTGG | -0.00526
35 | TCTTCTTCTAGTGAAGTGGGAT | -0.236
36 | TTTTTGAACATCATCACCGATG | -0.209
